Screens from PubChem BioAssay.
BAZ2B inh: qHTS Assay for Inhibitors of BAZ2B | Bromodomain adjacent to zinc finger domain protein 2B (Homo sapiens), Q9UIF8 | Potency, µM (series often up to 114 µM), inactives show at the top dose activity change, negative = inhibition, usual class: inhibitors | AlphaScreen BAZ2B-H3K14Ac peptide displacement | hit rate 4.4% among 360,000 | AID 504333, 2011; also: potency is read from the fitted curve at half-maximal effect; % is scaled to controls: 0 for no effect and ±100 for the full control effect; nearly all actives have a fitted effect of over 60% in size
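Multi-concentration screen (max 110 uM) measuring displacement of acetylated histone H3 peptide from BAZ2B by AlphaScreen, using 50 nM protein, 50 nM peptide and 10 ug/mL streptavidin donor plus Ni-chelate acceptor beads.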
HP1b binding inh: HTS for Inhibitors of HP1-beta Chromodomain Interactions with Methylated Histone Tails; AID 540317, 2011; AlphaScreen HP1-beta / biotin-H3K9me3 peptide binding; hit rate 0.56% among 390,000; Chromobox protein homolog 1 (Homo sapiens), P83916; Potency, µM (top dose mostly 114 µM), for inactives: at the top dose activity change, negative = inhibition, actives largely listed as inhibitors; also: potency is read from the fitted curve at half-maximal effect; nearly all actives have a fitted effect of over 70% in size
Target sequence (P83916 whole entry, looked up): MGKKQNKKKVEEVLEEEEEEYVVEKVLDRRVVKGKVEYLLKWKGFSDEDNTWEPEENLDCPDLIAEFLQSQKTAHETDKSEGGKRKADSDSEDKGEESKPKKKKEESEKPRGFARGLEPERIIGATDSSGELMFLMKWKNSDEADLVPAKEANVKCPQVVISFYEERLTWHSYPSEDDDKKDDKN
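HP1-beta protein (50 nM final) preincubated 30 min at room temperature with biotinylated H3(1-18)K9me3 peptide (50 nM) in PBS pH 7.4, 0.01% Tween-20, then compound added for 30 min. AlphaScreen streptavidin donor/nickel chelate acceptor beads (10 ug/mL final), 30 min dark, luminescence read.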
JMJD2A Tudor inh: qHTS Assay for Inhibitors of JMJD2A-Tudor Domain. AlphaScreen JMJD2A-Tudor / H3K4me3 peptide binding. Potency, µM (top dose mostly 114 µM), inactives show at the highest dose activity change, negative = inhibition, most hits filed as inhibitors. hit rate 4.4% among 390,000; also: potency is read from the fitted curve at half-maximal effect; % is scaled to controls: 0 for no effect and ±100 for the full control effect; nearly all actives have a fitted effect of over 50% in size
G9a block: qHTS Assay for Inhibitors of Histone Lysine Methyltransferase G9a | hit rate 8.8% among 350,000 | AID 504332, 2011 | Potency, µM (doses to about 102 µM), inactives show at the top dose activity, negative = inhibition, usual class: inhibitors | Histone-lysine N-methyltransferase EHMT2 (Homo sapiens), Q96KQ7 | G9a H3K9 monomethylation, AlphaScreen, 2 h; also: potency is read from the fitted curve at half-maximal effect; % is scaled to controls: 0 for no effect and ±100 for the full control effect; nearly all actives have a fitted effect of over 75% in size
Target sequence (Q96KQ7 913-1193 limits assumed): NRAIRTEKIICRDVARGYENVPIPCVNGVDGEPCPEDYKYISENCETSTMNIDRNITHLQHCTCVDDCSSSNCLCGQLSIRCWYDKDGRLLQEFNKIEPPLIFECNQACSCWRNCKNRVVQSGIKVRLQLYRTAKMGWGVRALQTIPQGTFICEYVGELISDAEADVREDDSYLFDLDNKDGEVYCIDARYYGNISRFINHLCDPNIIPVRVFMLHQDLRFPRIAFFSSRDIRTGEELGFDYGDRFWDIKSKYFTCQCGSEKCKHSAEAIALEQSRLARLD
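G9a (20 nM) was preincubated 15 min with compound, then reacted 2 h at room temperature with 500 nM biotin-H3K9 peptide and 20 µM SAM. Monomethyl-H3K9 detected by AlphaScreen using anti-H3K9me1 antibody.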
PLK1 PBD block: qHTS for Inhibitors of PLK1-PDB (polo-like kinase 1 - polo-box domain): Primary Screen; Plk1 PBD binding of FITC phosphopeptide, fluorescence polarization; Serine/threonine-protein kinase PLK1 (Homo sapiens), P53350; hit rate 2.8% among 360,000; AID 720504, 2013; Potency, µM, without a hit: max response, negative = inhibition, actives largely listed as inhibitors; also: potency is read from the fitted curve at half-maximal effect; series mostly up to about 57 µM; % is scaled to controls: 0 for no effect and ±100 for the full control effect; nearly all actives have a fitted effect of over 65% in size
PI5P4K alpha inh: qHTS for Inhibitors of phosphatidylinositol 5-phosphate 4-kinase (PI5P4K); Phosphatidylinositol 5-phosphate 4-kinase type-2 alpha (Homo sapiens), P48426; PI5P4Kalpha enzyme, ADP-Glo luminescence, 60 min; hits give low values; max response, %; hit rate 1.2% among 330,000; active = max response of -50% or lower; inconclusive = between -30% and -50%; inactive = -30% or higher; also: value at the top dose of about 77 µM; % is scaled to controls: 0 for no effect and ±100 for the full control effect
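Compounds were pin-transferred onto PI5P4Kalpha and substrate in HEPES pH 7.4 buffer with EGTA, CHAPS and 5% DMSO. ATP (5 microM final) started the reaction, which ran 60 minutes at room temperature before ADP-Glo detection.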
Starred values were filed as active, the others as inactive; u = inconclusive; x = no result given; ! = not confirmed by another sample; [ ] = another dose, or the depositor's remark. Only some compounds are listed: those with a hit (about 12% of all), similar ones and a draw of the others. Unless noted, calls follow the shape of the dose curve; as a rule, active = well fitted curve in the direction sought with a large enough effect; inconclusive = small, poorly fitted or top-dose-only effect, or another doubt; inactive = no such curve, though single readings can be large; an effect the other way counts as inactive or inconclusive.

SMILES	BAZ2B inh	HP1b binding inh	JMJD2A Tudor inh	G9a block	PLK1 PBD block	PI5P4K alpha inh
COc1cc(CO)cc(Br)c1OCC(=O)O	-4%	30%	u	50µM*	u	7
Brc1cccc(-c2cnn3c(-c4ccccc4)cc(-c4ccccc4)nc23)c1	7%	70%	20%	12%[59 µM]	x	x
CC(=O)N1CCC2(CC1)CCN(c1ccccc1)CC2	x	x	x	-3%[12.7 µM]	x	x
Cc1ccc(C)c(NC(=O)CCn2nc(C)cc2C)c1	5%	15%	-5%	-4%[12.7 µM]	2%	-5
Cc1cc(C)c2nc(N3C(=O)C(O)=C(C(=O)c4ccco4)C3c3cccc(O)c3)sc2c1 (stereo not drawn)	u	-9%	u	-48%[2.33 µM]	27µM*	-60*
CCOc1ccccc1NC(=O)c1cc2ccccc2oc1=O	-11%	49%	-10%	x	-9%	0
N#Cc1ccccc1OCC(=O)NC1CCCCCC1	x	x	x	x	-2%	-7
O=c1ccc2c(-c3ccccc3)c3ccc(O)cc3oc-2c1	15%	u	-29%	74%	u	u
Cc1ccc(C)c(-c2nn(-c3cc(N4CCN(CCO)CC4)ccc3[N+](=O)[O-])c(=O)c3ccccc23)c1	45µM*	u	35µM*	40µM*	-3%	15
COc1cc(NC(=O)c2ccc3c(c2)S(=O)(=O)N=C2CCCCCN23)cc(OC)c1	11%	-4%	-20%	50µM*	6%	-1
O=C(CCC(=O)Nc1ccccc1Cl)NN=C1CCCC1	-15%	44%	-3%	-3%	2%	3
Cn1c(C(=O)Nc2ccccc2)cc2sccc21	u	5%	-29%	1.6µM*	-18%	0
Oc1nc(Nc2cccc(Cl)c2)sc1/C=C1\C=Nc2ccccc21	-38%	-17%	u	u	-20%	-62*
CCCCn1c(=S)[nH]c2ccc(N3CCOCC3)cc2c1=O	-17%	x	x	20µM*	x	x
CC(=O)Nc1ccc(N=Cc2c(O)ccc3ccccc23)cc1	-25%	1%	-27%	1.8µM*	42%	-6
Cc1cc(C(=O)Nc2ccc(Br)cc2)cs1	56µM*	51%	12%	79µM*	0%	-3
Cc1cc(NC(=O)CS(=O)(=O)c2cn(Cc3ccc(F)cc3)c3ccccc23)no1	4%	32%	-4%	-10%	-8%	8
CC[C@@]1(C(=O)OC)N[C@H](CN(C)C(=O)Nc2ccccc2)[C@@H]2C(=O)N(Cc3ccccc3)C(=O)[C@@H]21	x	37%	-12%	x	-15%	4
Cc1ccc(C(=O)O)cc1-n1c(C)cc(C=O)c1C	79µM*	15%	-30%	u	-9%	-2
C(/C=C/c1ccco1)=N/N1CCN(c2ccccc2)CC1	28µM*	u	u	40µM*	-12%	-7
O=C(O)c1ccc([N+](=O)[O-])c2c1C(=O)c1ccccc1C2=O	x	14%	-26%	x	-17%	0
NNS(=O)(=O)c1ccc2c(c1)Cc1cc(S(=O)(=O)NN)ccc1-2	-7%	11%	-13%	7.9µM*	-23%	-5
COC(=O)c1ccccc1NC(=O)CCCn1nc(C)c2sc3ccccc3c2c1=O	-2%	32%	13%	-35%[59 µM]	x	x
C=CCn1c(SCC(=O)N(C)C2CCS(=O)(=O)C2)nnc1-c1ccccc1 (stereo not drawn)	-4%	-12%	-17%	56µM*	-8%	1
